From PubChem
NIH3T3 tox – NIH 3T3 cell cytotoxicity | hit rate 4.3% among 94,000 | Potency, µM (highest dose often 96.7 µM), hits mostly inhibitors | NIH 3T3 viability, CellTiter-Glo ATP luminescence, 48-72 h; also: nearly all actives have a fitted effect of over 55% in size
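Cytotoxicity is measured as loss of cellular ATP: NIH 3T3 cells (400/well) are exposed to compound for 48 or 72 hr at 37 °C, then CellTiter-Glo luminescence is imaged after 10 min at room temperature.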
HEK293 tox – cytotoxic compounds in HEK 293 cells. AID 1345083. HEK 293 viability, ATP luminescence (CellTiter-Glo), 48-72 h. Potency, µM (titrated, usually from 115 µM), actives largely listed as inhibitors. hit rate 6.6% among 94,000; also: nearly all actives have a fitted effect of over 60% in size
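Pintool-delivered compounds were incubated with HEK 293 cells (250 cells/well) at 37 degree Celsius for 48 or 72 hr. ATP-dependent luminescence (CellTiter-Glo) then reported remaining viable cells.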
NPR1 antag – human Npr1 receptor antagonism; P16066; HEK293 hNpr1 GloSensor cGMP, ANP-stimulated luminescence; Potency, µM (doses to about 46.3 µM), hits mostly inhibitors; hit rate 1.6% among 76,000; calls by dose curve; also: nearly all actives have a fitted effect of over 60% in size
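HEK293 cells stably expressing human Npr1 and cGMP GloSensor pGS-40F, loaded 2 h with 2% GloSensor reagent, given compound 30 min at room temperature. Luminescence read before and 20 min after 0.1 nM hNppA.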
FLuc inh – inhibitors of firefly (Photinus pyralis) luciferase. purified P. pyralis luciferase, luminescence, biochemical. Potency, µM (highest dose often 115 µM), most hits filed as inhibitors. hit rate 2.5% among 76,000. AID 1347043; also: nearly all actives have a fitted effect of over 65% in size
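Biochemical qHTS: compound (6-point titration) added to 10uM D-luciferin plus 10uM ATP in Tris acetate pH 7.5 buffer with Mg, Tween-20 and BSA, then purified enzyme at 10nM; light output imaged.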
Hits are given with their value; - = inactive; ? = inconclusive; . = not tested or not shown; ! = not active in a repeat. Compounds with a hit are over-represented: about 11% of the library has one in this group of screens. Unless noted, calls follow the shape of the dose curve; as a rule, active = well fitted curve in the direction sought with a large enough effect; inconclusive = small, poorly fitted or top-dose-only effect, or another doubt; inactive = no such curve, though single readings can be large; an effect the other way counts as inactive or inconclusive.

SMILES | NIH3T3 tox | HEK293 tox | NPR1 antag | FLuc inh
CC(C)(C)CN1CCOC[C@H]1c1ncc(-c2ccc(F)cc2F)[nH]1 | ? | ? | - | -
COc1ccc(Cc2nnc3ccc(C(=O)NCC(F)(F)F)cn23)cc1 | - | - | . | .
O=C(c1ccn[nH]1)N1CC(c2ncc3c(-c4cccc(C(F)(F)F)c4)nccn23)C1 | ? | ? | - | -
Cc1nc2cccnc2n1CC1CCCN(S(=O)(=O)Cc2ccccc2Cl)C1 (stereo unspecified) | ? | ? | - | -
COc1cc(C)c2c(c1C)C[C@H](C(C)C(=O)NCc1cccs1)CC2 (stereo partly specified) | 35µM | ? | - | -
O=C(COc1cccc(-c2nnc3n2CCCC3)c1)N1CCN(c2ccccc2F)CC1 | - | - | - | -
O=C(NCCc1ccc(Cl)cc1)c1ccc2nnc(C3CCCC3)n2c1 | 35µM | ? | . | .
COc1ccccc1CC(=O)N1CCCc2ncc(C(=O)Nc3cccc(C(F)(F)F)c3)cc21 | ? | 50µM | - | -
COC(=O)[C@@H]1Cc2ncn(Cc3ccccc3)c2CN1S(=O)(=O)c1cccc(C(F)(F)F)c1 | ? | ? | - | -
CN1C[C@H](O)C[C@H]1c1nc(-c2ccc3c(c2)OCO3)no1 | - | - | - | 28µM
Cn1cccc1CN1CCCC(C(=O)NCc2ccccc2)CCNC(=O)CC1 (stereo unspecified) | ? | 79µM | - | -
O=C(O)CCC(=O)N1Cc2ccccc2CC2(CCCN(CC3CCCC3)C2)C1 (stereo unspecified) | - | - | . | .
CCOc1ccccc1CNC(=O)c1c(C)noc1-c1ccc2c(c1)OCO2 | ? | ? | - | -
CC1=C[C@@H](CNc2ccccn2)[C@H](C(C)C)C[C@H]1Cc1nnc(-c2ccc(C)cc2)o1 | 40µM | 35µM | ? | -
O=C(Cc1cccc(Cl)c1)N1CCN(c2nccc(Nc3ccccc3Cl)n2)CC1 | 14µM | 35µM | . | .
COc1ccc(Cn2c(=O)c(C(=O)NC3CC3)nc3cccnc32)cc1 | - | - | . | .
C[S+](=O)([O-])c1cccc(NC(=O)c2nnn3c2CN(Cc2cccc(Cl)c2)C(=O)CC3)c1 | ? | ? | - | -
C[S+](=O)([O-])NC1CCN(c2nccc(Nc3ccccc3Cl)n2)CC1 | - | - | . | .
Cc1nc(CN2C[C@H](C(=O)Nc3cccc(F)c3)C[C@@H]2c2ccc(F)cc2)cs1 | 40µM | 40µM | - | -
Cn1ccc(NC(=O)C2(C)CCc3cnc(NCc4ccccc4)nc32)n1 (stereo unspecified) | 20µM | ? | - | -
COc1cccc(N2C(=O)NC(=NC3CCCCC3)C23CCN(Cc2ccccc2)C3)c1 (stereo unspecified) | - | - | . | .
CCOc1ccc(CN2CCOc3ccc(C(=O)NCc4ccccc4F)cc3C2)cc1 | ? | 40µM | ? | -
CN(Cc1cccc(C(F)(F)F)c1)Cc1cccc2ccccc12 | - | ? | . | .
NC(=O)N1CCCC(C(=O)N2CCN(c3nsc4ccccc34)CC2)C1 (stereo unspecified) | ? | 25.1µM | - | -
COc1cccc(CN2Cc3nc(OCc4ccc(F)cc4)ccc3OCC2=O)c1 | ? | 100µM | ? | -
SMILES | NIH3T3 tox | HEK293 tox | NPR1 antag | FLuc inh
CC(=O)N1CCn2c(nnc2C2CCCN2Cc2cnn(C(C)C)c2)C1 (stereo unspecified) | - | - | . | .
Cc1ccc(-c2nnc(C3CN(C(=O)Cc4ccccc4)CC34CCOCC4)o2)cc1 (stereo unspecified) | - | ? | - | -
CC(C)(C)CC(=O)Nc1cnc(-c2cccc(Cl)c2)nc1 | 31.6µM | 35.5µM | 3.98µM | 0.251µM
Cn1nccc1C(=O)N1CC(COc2ccccc2)C2(C1)CN(c1ccccc1)C2 (stereo unspecified) | ? | ? | - | -
CN(C)C(=O)N1CCC[C@@H]1C(=O)N1CCC(N2CCOC2=O)CC1 | - | - | . | .
COc1ccc2ccc(OCc3nc(C(=O)N4CC(N5CCCCC5)C4)co3)cc2c1 | ? | ? | - | ?
Cc1nn(-c2ccccc2)c2c1C(C)N(CC1CN(C(=O)c3ccc(C(F)(F)F)cc3)C1)C2=O (stereo unspecified) | - | - | . | .
CCc1ccccc1S(=O)(=O)N1C[C@@H](F)C[C@H]1C(=O)N1CCc2ccccc2C1 | 32µM | ? | - | -
COc1ccc(Nc2ccc3c(n2)CN(Cc2nc4ccccc4s2)C(=O)CO3)cn1 | ? | 50µM | ? | ?
COc1ccc(F)cc1-c1ccc(CN2CCCCC2C(=O)N2CCc3ccccc3C2)cc1 (stereo unspecified) | 39.8µM | 31.6µM | . | .
